According to PubChem BioAssay AID1159580 (chemical genetic matrix, 2015):
Values joined by “and” are separate entries in the source; they are usually repeats but may differ in a detail not shown here. Identical values can stand only once. Out of some 5,500 compounds screened, about 2,000 (36%) were called active. About 18% were inconclusive and are not listed. No stated cut-off is given here; in the data, active means normalized growth mostly below about 0.91 (no sharp cut-off); inconclusive means no clear call, values can overlap the other calls; inactive means mostly above about 0.92. The list shows a part of the results.

Experiment: chemical genetic growth profiling, strain panel (AID 1159580);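 further: tested at 20 µM; growth read once vehicle control cultures reached saturation at 30 °C; 1 = growth at the plate median or of vehicle wells; lower values mean less growth of the strain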
Conditions: S. cerevisiae deletion strains, growth OD

Measured: normalized growth

CC(=O)Nc1ccccc1
inactive: locus YAL021C, strain ccr4, active compounds read low 0.971 | locus YAL026C, strain drs2, active compounds read low 0.977 | locus YAL030W, strain snc1, active compounds read low 0.972 | locus YBL061C, strain skt5, active compounds read low 0.962 | locus YBR009C, strain hhf1, active compounds read low 0.977 | locus YBR021W, strain FUR4, active compounds read low 1.02 | locus YBR023C, strain chs3, active compounds read low 0.961 | locus YBR171W, strain sec66, active compounds read low 0.965 | locus YBR229C, strain ROT2, active compounds read low 0.957 | locus YBR231C, strain swc5, active compounds read low 0.963 | locus YBR279W, strain paf1, active compounds read low 0.981 | locus YCL011C, strain gbp2, active compounds read low 0.962 | locus YCL016C, strain dcc1, active compounds read low 0.966 | locus YCL029C, strain bik1, active compounds read low 0.983 | locus YCL061C, strain MRC1, active compounds read low 0.987 | locus YCL069W, strain vba3, active compounds read low 0.962 | locus YCR088W, strain abp1, active compounds read low 0.976 | locus YDL005C, strain med2, active compounds read low 0.98 | locus YDL035C, strain GPR1, active compounds read low 0.987 | locus YDL040C, strain nat1, active compounds read low 0.97 | locus YDL074C, strain BRE1, active compounds read low 0.963 | locus YDL101C, strain DUN1, active compounds read low 0.98 | locus YDL134C, strain PPH21, active compounds read low 1.02 | locus YDL185W, strain tfp1, active compounds read low 0.986 | locus YDL192W, strain arf1, active compounds read low 0.985 | locus YDR001C, strain nth1, active compounds read low 0.974 | locus YDR069C, strain doa4, active compounds read low 0.959 | locus YDR101C, strain arx1, active compounds read low 0.982 | locus YDR137W, strain rgp1, active compounds read low 1.01 | locus YDR150W, strain NUM1, active compounds read low 0.983 | locus YDR159W, strain sac3, active compounds read low 0.977 | locus YDR162C, strain NBP2, active compounds read low 0.995 | locus YDR195W, strain ref2 0.935 | locus YDR297W, strain sur2, active compounds read low 0.975 | locus YDR318W, strain mcm21, active compounds read low 0.999 | locus YDR334W, strain swr1, active compounds read low 0.956 | locus YDR335W, strain msn5, active compounds read low 0.982 | locus YDR388W, active compounds read low 0.986 | locus YDR392W, strain spt3, active compounds read low 0.993 | locus YDR502C, strain sam2, active compounds read low 0.989 | locus YEL003W, strain gim4, active compounds read low 0.973 | locus YEL037C, strain rad23, active compounds read low 0.972 | locus YEL061C, strain CIN8 (second series), active compounds read low 0.962 | locus YEL061C, strain CIN8, active compounds read low 0.975 | locus YER015W, strain faa2, active compounds read low 0.977 | locus YER016W, strain bim1, active compounds read low 0.973 | locus YER110C, active compounds read low 0.977 | locus YER111C, strain swi4, active compounds read low 0.972 | locus YER155C, strain BEM2 (second series), active compounds read low 0.981 | locus YER155C, strain BEM2, active compounds read low 0.999 | locus YER167W, strain BCK2, active compounds read low 0.999 | locus YFR010W, strain ubp6, active compounds read low 0.96 | locus YGL078C, strain dbp3, active compounds read low 0.99 | locus YGL086W, strain mad1, active compounds read low 0.981 | locus YGL167C, strain pmr1, active compounds read low 0.947 | locus YGL173C, strain kem1, active compounds read low 0.967 | locus YGL227W, strain vid30, active compounds read low 0.966 | locus YGL240W, strain doc1, active compounds read low 0.965 | locus YGL248W, strain PDE1, active compounds read low 0.976 | locus YGL253W, strain hxk2, active compounds read low 0.982 | locus YGR135W, strain pre9, active compounds read low 1 | locus YGR229C, strain SMI1, active compounds read low 0.973 | locus YGR252W, strain gcn5, active compounds read low 0.968 | locus YHR013C, strain ard1, active compounds read low 0.942 | locus YHR027C, strain rpn1, active compounds read low 0.973 | locus YHR030C, strain SLT2, active compounds read low 0.991 and 0.975 | locus YHR079C, strain IRE1 (second series), active compounds read low 0.99 | locus YHR079C, strain IRE1, active compounds read low 0.969 | locus YHR094C, strain hxt1, active compounds read low 0.988 | locus YHR129C, strain ARP1, active compounds read low 0.993 | locus YHR142W, strain chs7, active compounds read low 0.963 | locus YHR200W, strain rpn10, active compounds read low 0.986 | locus YIL066C, strain RNR3, active compounds read low 0.968 | locus YIL073C, strain SPO22, active compounds read low 1.03 | locus YIL125W, strain kgd1, active compounds read low 0.983 | locus YIR030C, strain dcg1, active compounds read low 0.988 | locus YJL092W, strain hpr5, active compounds read low 0.977 | locus YJL095W, strain BCK1 (second series), active compounds read low 0.966 | locus YJL095W, strain BCK1, active compounds read low 0.98 and 0.984 | locus YJL115W, strain asf1, active compounds read low 0.951 | locus YJL129C, strain trk1, active compounds read low 0.981 | locus YJL134W, strain LCB3, active compounds read low 0.992 | locus YJL154C, strain vps35, active compounds read low 0.975 | locus YJL164C, strain tpk1, active compounds read low 0.963 | locus YJL166W, strain qcr8, active compounds read low 0.976 | locus YJL168C, strain set2, active compounds read low 0.978 | locus YJL187C, strain SWE1 (second series), active compounds read low 0.965 | locus YJL187C, strain SWE1, active compounds read low 0.972 | locus YJR043C, strain POL32, active compounds read low 0.968
